# Reference: PubChem BioAssay (EPA / NIEHS)
# The source made the active and inactive calls. How the source made its calls, unless noted: active means hit-call score of the fitted dose curve at least 0.9, where 1 is the maximum; inactive means score below 0.9.
# Tested on: not listed separately
# Assay: CCTE_Shafer_MEA_dev_burst_duration_mean: CCTE's Neural Network Formation Assay for Mean Burst Duration, Shafer Lab (AID 2284045);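 on AC50: curve fitted for loss meaning shorter burst duration than DMSO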
# Method in brief: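 Network-formation assay in primary rat cortical neurons; treatment spans twelve days of development. Mean burst duration per well is integrated by trapezoidal AUC and fitted in the loss-of-signal direction against DMSO baseline.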
SMILES,outcome,AC50
CC(=O)CC(c1ccccc1)c1c(O)c2ccccc2oc1=O (centres undefined),inactive,
O=C1NC(=O)C(c2ccccc2)(c2ccccc2)N1,inactive,
COC(=O)[C@H]1[C@H]2C[C@@H]3c4[nH]c5cc(OC)ccc5c4CCN3C[C@H]2C[C@@H](OC(=O)c2cc(OC)c(OC)c(OC)c2)[C@@H]1OC,,2.43 µM (active)
OCC(O)CO,inactive,
CN(C)CCCN1c2ccccc2Sc2ccc(Cl)cc21,,4.79 µM (active)

# Tested on: not listed separately
# Assay: CCTE_Shafer_MEA_dev_interburst_interval_mean: CCTE's Neural Network Formation Assay for Mean Interburst Interval, Shafer Lab (AID 2284046);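 further: well-mean interburst interval of bursting electrodes as AUC over four recording days; curve fitted for decrease in interburst interval relative to DMSO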
# Method in brief: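 Network formation assay in primary rat cortical cultures, exposed from DIV 0 to 12. Mean interburst interval per well, integrated as AUC over four recordings.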
SMILES,outcome,AC50
CC(=O)CC(c1ccccc1)c1c(O)c2ccccc2oc1=O (centres undefined),inactive,
O=C1NC(=O)C(c2ccccc2)(c2ccccc2)N1,inactive,
COC(=O)[C@H]1[C@H]2C[C@@H]3c4[nH]c5cc(OC)ccc5c4CCN3C[C@H]2C[C@@H](OC(=O)c2cc(OC)c(OC)c(OC)c2)[C@@H]1OC,,3.27 µM (active)
OCC(O)CO,inactive,
CN(C)CCCN1c2ccccc2Sc2ccc(Cl)cc21,,7.95 µM (active)

# Tested on: not listed separately
# Assay: CCTE_Shafer_MEA_dev_inter_network_spike_interval_mean: CCTE's Neural Network Formation Assay for Mean Inter-network Spike Interval, Shafer Lab (AID 2284047)
# Description: (§1) CCTE_Shafer_MEA_dev assay is conducted using Axion Biosystems 48 well microelectrode array (MEA) plates and Maestro recording system. Each well of the MEA plate contains a grid of 16 microelectrodes embedded in the culture surface. Electrically active cells, such as neurons, can be cultured over the electrodes, and electrical activity in these cells can be recorded extracellularly. The spontaneous firing of neurons is captured from each electrode on a microsecond timescale providing both temporally and spatially precise data. […] The CCTE_Shafer_MEA_dev assay uses primary cultures of rat cortical neurons. Recordings are made on days post-plating 5, 7, 9 and 12. As these cultures mature over time, neural networks develop functional activity and form cohesive networks in which electrical activity can be highly coordinated. CCTE_Shafer_MEA_dev_inter_network_spike_interval_mean is 1 of 19 assay components of the CCTE_Shafer_MEA_dev assay. It measures the average time interval between network spikes (temporally-clustered groups of actional potential firing across multiple electrodes) as the average time between peaks of consecutive network spikes during a recording in a microelectrode array (MEA) using Axion Biosystems Maestro 768 channel amplifier with the AxIS adaptive spike detector. To collapse across multiple recordings made on days post-plating 5, 7, 9 and 12, the trapezoidal area-under-the-curve of the component is calculated.Data from the assay component CCTE_Shafer_MEA_dev_inter_network_spike_interval_mean was analyzed into 1 assay endpoint. This assay endpoint, CCTE_Shafer_MEA_dev_inter_network_spike_interval_mean, was analyzed in the negative analysis fitting direction relative to DMSO as the negative control and baseline of activity. Using a type of functional reporter, gain or loss-of-signal activity can be used to understand electrical activity.
# (§2) On the day prior to culture, each well was coated thoroughly with 150 uL of 0.05% polyethyleneimine (PEI, Sigma Cat P3143) in 50 mM HEPES (Sigma Cat H7523) at a pH of 8. The plate was incubated at 37C for one hour. PEI was rinsed out with 500 uL of sterile water three times. Plates were stored at 4C until the day of culture. This culture was plated at a seeding density of 1.5 x 10^5 cells/well on a 48-well MEA plate, prepared as described above. Cells were administered via a 25 uL media/laminin ([…]; Sigma Cat L2020-1MG) drop directly onto the microelectrode array, as adding the cells with the laminin results in better attachment than pre-coating with laminin. After 2 hours, an additional 475 uL of cortical media was added and the cells returned to the incubator. Exposure starts at day 0 of plating and is continued over twelve days of network development until the experiment is terminated. Cells are fed with fresh medium on DIV 5 and 9, following the recordings on those days. The entire volume of media in the well is exchanged and any vehicle or compound treatment is renewed. Complete details are found in OP-NHEERL/ISTD/SBB/TJS/2015-03-r0 (available on request, email shafer.tim@epa.gov). Measurement of the electrical activity is non-invasive, and recordings can be made from the same plate over multiple different days of the culture. In cortical neurons, this allows for the measurement of extracellular action potentials over the period during which networks form in the MEA plate.
row,SMILES,outcome
1,CC(=O)CC(c1ccccc1)c1c(O)c2ccccc2oc1=O (centres undefined),inactive
2,O=C1NC(=O)C(c2ccccc2)(c2ccccc2)N1,inactive
3,COC(=O)[C@H]1[C@H]2C[C@@H]3c4[nH]c5cc(OC)ccc5c4CCN3C[C@H]2C[C@@H](OC(=O)c2cc(OC)c(OC)c(OC)c2)[C@@H]1OC,inactive
4,OCC(O)CO,inactive
5,CN(C)CCCN1c2ccccc2Sc2ccc(Cl)cc21,inactive

# Tested on: not listed separately
# Assay: CCTE_Shafer_MEA_dev_network_spike_number: CCTE's Neural Network Formation Assay for Number of Network Spikes, Shafer Lab (AID 2284048);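 further: synchronized bursts across electrodes counted on days 5 7 9 12 and integrated as AUC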;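 on AC50: fit as a loss of signal meaning fewer network spikes than DMSO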
# Method in brief: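 Extracellular recordings from 16-electrode wells track network formation in rat cortical cultures under continuous treatment from plating. The endpoint is network spike number, expressed as AUC across DIV 5–12 relative to DMSO vehicle.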
SMILES,outcome,AC50
CC(=O)CC(c1ccccc1)c1c(O)c2ccccc2oc1=O (centres undefined),inactive,
O=C1NC(=O)C(c2ccccc2)(c2ccccc2)N1,inactive,
OCC(O)CO,inactive,
CN(C)CCCN1c2ccccc2Sc2ccc(Cl)cc21,,8.7 µM (active)

# Tested on: not listed separately
# Assay: CCTE_Shafer_MEA_dev_network_spike_peak: CCTE's Neural Network Formation Assay for Mean Number of Electrodes in Network Spike, Shafer Lab (AID 2284049);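 on AC50: fitted for loss of signal meaning fewer electrodes in network spikes than DMSO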
# Method in brief: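 Continuous 12-day exposure of rat cortical cultures, starting at plating, on MEA plates. Endpoint: electrodes participating in network-spike peaks, AUC across DIV 5–12, DMSO as negative control.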
SMILES,AC50,outcome
CC(=O)CC(c1ccccc1)c1c(O)c2ccccc2oc1=O (centres undefined),2.98 µM (active),
O=C1NC(=O)C(c2ccccc2)(c2ccccc2)N1,,inactive
COC(=O)[C@H]1[C@H]2C[C@@H]3c4[nH]c5cc(OC)ccc5c4CCN3C[C@H]2C[C@@H](OC(=O)c2cc(OC)c(OC)c(OC)c2)[C@@H]1OC,5.07 µM (active),
OCC(O)CO,,inactive
CN(C)CCCN1c2ccccc2Sc2ccc(Cl)cc21,5.16 µM (active),

# Tested on: DIO2 (gene 1734)
# Assay: CCTE_GLTED_hDIO2: CCTE's human Deiodinase 2 (DIO2) Inhibition Assay, Great Lakes Toxicology and Ecology Division (GLTED) Lab (AID 2284050; active means hit-call score of the fitted dose curve at least 0.9, where 1 is the maximum)
# Method in brief: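 Iodide released by human deiodinase 2 over 3 h with test chemical, measured spectrophotometrically via Sandell-Kolthoff cerium/arsenic reaction. Run n=3; inhibition referenced to DMSO.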
SMILES,AC50,outcome
Cc1ccc(-c2cc(C(F)(F)F)nn2-c2ccc(S(N)(=O)=O)cc2)cc1,156 µM (active),
CCCCCCCCCCCCCCCCO,,inactive
CCN(CC)CCOc1ccc(C(=C(Cl)c2ccccc2)c2ccccc2)cc1,53.3 µM (active),
O=Cc1ccccc1C=O,46.6 µM (active),
CCCCCCC(C=O)=Cc1ccccc1,15.2 µM (active),
CC(=O)O[C@]1(C(C)=O)CC[C@H]2[C@@H]3C=C(Cl)C4=CC(=O)[C@@H]5C[C@@H]5[C@]4(C)[C@H]3CC[C@@]21C,,inactive
O=C(Oc1ccccc1)c1cccc(C(=O)Oc2ccccc2)c1,42.3 µM (active),
S=c1[nH]c2ccccc2s1,53.4 µM (active),
CCCCCCCCCCCCCCOS(=O)(=O)O,36.9 µM (active),
Cc1c(C)c2c(c(C)c1O)CCC(C)(COc1ccc(CC3SC(=O)NC3=O)cc1)O2 (centres undefined),70.1 µM (active),

# Tested on: not listed separately
# Assay: CCTE_Shafer_MEA_dev_spike_duration_mean: CCTE's Neural Network Formation Assay for Mean Spike Duration, Shafer Lab (AID 2284051);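 further: mean network spike duration pooled as area under curve over DIV 5 to 12 recordings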;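 on AC50: potency for a decrease in mean network spike duration versus DMSO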
# Description: as §1, with “CCTE_Shafer_MEA_dev_spike_duration_mean” for “CCTE_Shafer_MEA_dev_inter_network_spike_interval_mean”, “duration of” for “time interval between”, “action” for “actional”, “electrodes)” for “electrodes) as the average time between peaks of consecutive network spikes”, “CCTE_Shafer_MEA_dev_spike_duration_mean,” for “CCTE_Shafer_MEA_dev_inter_network_spike_interval_mean,”
# as §2
SMILES,outcome,AC50
CC(=O)CC(c1ccccc1)c1c(O)c2ccccc2oc1=O (centres undefined),inactive,
O=C1NC(=O)C(c2ccccc2)(c2ccccc2)N1,inactive,
COC(=O)[C@H]1[C@H]2C[C@@H]3c4[nH]c5cc(OC)ccc5c4CCN3C[C@H]2C[C@@H](OC(=O)c2cc(OC)c(OC)c(OC)c2)[C@@H]1OC,,2.71 µM (active)
OCC(O)CO,inactive,
CN(C)CCCN1c2ccccc2Sc2ccc(Cl)cc21,,3.38 µM (active)

# Tested on: not listed separately
# Assay: CCTE_Shafer_MEA_dev_network_spike_duration_std: CCTE's Neural Network Formation Assay for Standard Deviation of Network Spike Duration, Shafer Lab (AID 2284052);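 further: hits are decreases in network spike duration SD versus DMSO vehicle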
# Method in brief: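 Developing networks of rat cortical neurons were exposed over twelve days in vitro on 48-well MEA plates. Trapezoidal AUC of recordings (DIV 5–12) was analysed for signal loss relative to DMSO vehicle.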
SMILES,outcome,AC50
CC(=O)CC(c1ccccc1)c1c(O)c2ccccc2oc1=O (centres undefined),inactive,
O=C1NC(=O)C(c2ccccc2)(c2ccccc2)N1,inactive,
COC(=O)[C@H]1[C@H]2C[C@@H]3c4[nH]c5cc(OC)ccc5c4CCN3C[C@H]2C[C@@H](OC(=O)c2cc(OC)c(OC)c(OC)c2)[C@@H]1OC,,2.18 µM (active)
OCC(O)CO,inactive,
CN(C)CCCN1c2ccccc2Sc2ccc(Cl)cc21,,2.81 µM (active)

# Tested on: not listed separately
# Assay: CCTE_Shafer_MEA_dev_per_network_spike_spike_number_mean: CCTE's Neural Network Formation Assay for Mean Number of Spikes in a Network Spike, Shafer Lab (AID 2284053)
# Method in brief: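 First, rat cortical cells (1.5 x 10^5/well) were seeded onto MEA wells; second, dosing began at plating and was refreshed on DIV 5 and 9; finally, network-spike spike counts across DIV 5–12 were summarized as AUC.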
SMILES,AC50,outcome
CC(=O)CC(c1ccccc1)c1c(O)c2ccccc2oc1=O (centres undefined),2.98 µM (active),
O=C1NC(=O)C(c2ccccc2)(c2ccccc2)N1,,inactive
COC(=O)[C@H]1[C@H]2C[C@@H]3c4[nH]c5cc(OC)ccc5c4CCN3C[C@H]2C[C@@H](OC(=O)c2cc(OC)c(OC)c(OC)c2)[C@@H]1OC,4.8 µM (active),
OCC(O)CO,,inactive
CN(C)CCCN1c2ccccc2Sc2ccc(Cl)cc21,4.44 µM (active),

# Tested on: not listed separately
# Assay: CCTE_Shafer_MEA_dev_per_network_spike_spike_percent: CCTE's Neural Network Formation Assay for Percent of Spikes in a Network Spike, Shafer Lab (AID 2284054)
# Method in brief: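 Developing networks of rat cortical neurons are dosed at day 0 and recorded extracellularly four times up to day 12. The endpoint is the area under the curve of percent spikes in network spikes, fitted in the negative direction relative to DMSO.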
SMILES,outcome,AC50
CC(=O)CC(c1ccccc1)c1c(O)c2ccccc2oc1=O (centres undefined),inactive,
O=C1NC(=O)C(c2ccccc2)(c2ccccc2)N1,inactive,
COC(=O)[C@H]1[C@H]2C[C@@H]3c4[nH]c5cc(OC)ccc5c4CCN3C[C@H]2C[C@@H](OC(=O)c2cc(OC)c(OC)c(OC)c2)[C@@H]1OC,,15.3 µM (active)
OCC(O)CO,inactive,
CN(C)CCCN1c2ccccc2Sc2ccc(Cl)cc21,,9.39 µM (active)
